According to PubChem BioAssay AID1159580 (chemical genetic matrix, 2015):
The whole screen tested about 5,500 compounds, of which about 2,000 (36%) were called active. Inconclusive results (about 18%) are left out. Cut-off read from the data, not from the text of the source: active = normalized growth mostly below about 0.91 (no sharp cut-off); inconclusive = no clear call, values can overlap the other calls; inactive = mostly above about 0.92. The list shows a part of the results.

Test: chemical genetic growth profiling, strain panel (AID 1159580);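 note: tested at 20 µM; growth read once vehicle control cultures reached saturation at 30 °C; 1 = growth at the plate median or of vehicle wells; lower values mean less growth of the strain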
Conditions: growth OD

Measured: normalized growth

Cn1cnc([N+](=O)[O-])c1Sc1ncnc2nc[nH]c12
inactive: S. cerevisiae deletion strains, locus YKL009W, strain mrt4, active compounds read low 0.983 | S. cerevisiae deletion strains, locus YKL068W, active compounds read low 0.997 | S. cerevisiae deletion strains, locus YKL085W, strain MDH1 (second series), active compounds read low 1 | S. cerevisiae deletion strains, locus YKL085W, strain MDH1, active compounds read low 1 | S. cerevisiae deletion strains, locus YKL160W, strain elf1, active compounds read low 1.04 | S. cerevisiae deletion strains, locus YKL190W, strain CNB1, active compounds read low 1.01 | S. cerevisiae deletion strains, locus YKR001C, strain vps1, active compounds read low 0.988 | S. cerevisiae deletion strains, locus YKR026C, strain gcn3, active compounds read low 1.01 | S. cerevisiae deletion strains, locus YKR091W, strain srl3, active compounds read low 1.01 | S. cerevisiae deletion strains, locus YLL001W, strain dnm1, active compounds read low 1.02 | S. cerevisiae deletion strains, locus YLL026W, active compounds read low 1.03 | S. cerevisiae deletion strains, locus YLL041C, strain sdh2, active compounds read low 1.02 | S. cerevisiae deletion strains, locus YLR027C, strain aat2, active compounds read low 1.02 | S. cerevisiae deletion strains, locus YLR039C, strain RIC1, active compounds read low 1.09 | S. cerevisiae deletion strains, locus YLR058C, strain SHM2, active compounds read low 1.01 | S. cerevisiae deletion strains, locus YLR102C, strain apc9, active compounds read low 0.993 | S. cerevisiae deletion strains, locus YLR113W, strain HOG1, active compounds read low 1.03 | S. cerevisiae deletion strains, locus YLR221C, strain rsa3, active compounds read low 1.01 | S. cerevisiae deletion strains, locus YLR258W, strain gsy2, active compounds read low 1.02 | S. cerevisiae deletion strains, locus YLR262C, strain YPT6 (second series), active compounds read low 0.996 | S. cerevisiae deletion strains, locus YLR262C, strain YPT6, active compounds read low 1.1 | S. cerevisiae deletion strains, locus YLR268W, strain sec22, active compounds read low 0.981 | S. cerevisiae deletion strains, locus YLR320W, strain mms22, active compounds read low 1.01 | S. cerevisiae deletion strains, locus YLR330W, strain CHS5, active compounds read low 1.01 | S. cerevisiae deletion strains, locus YLR342W, strain FKS1 (second series), active compounds read low 1.01 | S. cerevisiae deletion strains, locus YLR342W, strain FKS1, active compounds read low 1.02 | S. cerevisiae deletion strains, locus YLR357W, strain rsc2, active compounds read low 1 | S. cerevisiae deletion strains, locus YLR370C, strain arc18, active compounds read low 1.03 | S. cerevisiae deletion strains, locus YLR371W, strain rom2, active compounds read low 0.984 | S. cerevisiae deletion strains, locus YLR384C, strain iki3, active compounds read low 1.03 | S. cerevisiae deletion strains, locus YLR418C, strain cdc73, active compounds read low 1 | S. cerevisiae deletion strains, locus YML016C, strain PPZ1, active compounds read low 1.02 | S. cerevisiae deletion strains, locus YML032C, strain rad52, active compounds read low 0.989 | S. cerevisiae deletion strains, locus YML120C, strain ndi1, active compounds read low 0.999 | S. cerevisiae deletion strains, locus YML124C, strain tub3, active compounds read low 0.994 | S. cerevisiae deletion strains, locus YMR058W, strain fet3, active compounds read low 1.01 | S. cerevisiae deletion strains, locus YMR078C, strain ctf18, active compounds read low 0.985 | S. cerevisiae deletion strains, locus YMR125W, strain sto1, active compounds read low 1.01 | S. cerevisiae deletion strains, locus YMR129W, active compounds read low 1.01 | S. cerevisiae deletion strains, locus YMR205C, strain PFK2, active compounds read low 1.02 | S. cerevisiae deletion strains, locus YMR223W, strain ubp8, active compounds read low 0.994 | S. cerevisiae deletion strains, locus YMR231W, strain pep5, active compounds read low 1.02 | S. cerevisiae deletion strains, locus YMR263W, strain SAP30, active compounds read low 0.999 | S. cerevisiae deletion strains, locus YMR307W, strain GAS1, active compounds read low 1.11 | S. cerevisiae deletion strains, locus YNL067W, strain RPL9B, active compounds read low 0.99 | S. cerevisiae deletion strains, locus YNL071W, strain lat1, active compounds read low 1.03 | S. cerevisiae deletion strains, locus YNL153C, strain GIM3, active compounds read low 0.995 | S. cerevisiae deletion strains, locus YNL175C, strain NOP13, active compounds read low 1.01 | S. cerevisiae deletion strains, locus YNL183C, strain NPR1, active compounds read low 1 | S. cerevisiae deletion strains, locus YNL197C, strain WHI3, active compounds read low 1 | S. cerevisiae deletion strains, locus YNL209W, strain ssb2, active compounds read low 1.04 | S. cerevisiae deletion strains, locus YNL224C, strain SQS1, active compounds read low 0.966 | S. cerevisiae deletion strains, locus YNL233W, strain BNI4, active compounds read low 1 | S. cerevisiae deletion strains, locus YNL248C, strain rpa49, active compounds read low 1.06 | S. cerevisiae deletion strains, locus YNL250W, strain rad50, active compounds read low 0.99 | S. cerevisiae deletion strains, locus YNL271C, strain bni1, active compounds read low 0.993 | S. cerevisiae deletion strains, locus YNL298W, strain CLA4, active compounds read low 0.995 | S. cerevisiae deletion strains, locus YNL307C, strain MCK1, active compounds read low 0.981 | S. cerevisiae deletion strains, locus YNL322C, strain KRE1 (second series), active compounds read low 1.02 | S. cerevisiae deletion strains, locus YNL322C, strain KRE1, active compounds read low 1.01 | S. cerevisiae deletion strains, locus YNR049C, strain mso1, active compounds read low 1.01 | S. cerevisiae deletion strains, locus YNR052C, strain pop2, active compounds read low 0.99 | S. cerevisiae deletion strains, locus YOL006C, strain TOP1, active compounds read low 1 | S. cerevisiae deletion strains, locus YOL012C, strain htz1 1.34 | S. cerevisiae deletion strains, locus YOL147C, strain pex11, active compounds read low 0.988 | S. cerevisiae deletion strains, locus YOR001W, strain rrp6, active compounds read low 1.01 | S. cerevisiae deletion strains, locus YOR061W, strain CKA2, active compounds read low 1.02 | S. cerevisiae deletion strains, locus YOR069W, strain VPS5, active compounds read low 1.01 | S. cerevisiae deletion strains, locus YOR070C, strain gyp1, active compounds read low 1.03 | S. cerevisiae deletion strains, locus YOR080W, strain dia2, active compounds read low 1.02 | S. cerevisiae deletion strains, locus YOR083W, strain WHI5 (second series), active compounds read low 1.02 | S. cerevisiae deletion strains, locus YOR083W, strain WHI5, active compounds read low 0.98 | S. cerevisiae deletion strains, locus YOR106W, strain vam3, active compounds read low 1.04 | S. cerevisiae deletion strains, locus YOR136W, strain idh2, active compounds read low 0.979 | S. cerevisiae deletion strains, locus YOR144C, strain elg1, active compounds read low 0.987 | S. cerevisiae deletion strains, locus YOR184W, strain ser1, active compounds read low 0.981 | S. cerevisiae deletion strains, locus YOR231W, strain MKK1, active compounds read low 1.06 | S. cerevisiae deletion strains, locus YOR265W, strain rbl2, active compounds read low 1.02 | S. cerevisiae deletion strains, locus YOR270C, strain vph1, active compounds read low 1.05 | S. cerevisiae deletion strains, locus YOR290C, strain snf2, active compounds read low 1.04 | S. cerevisiae deletion strains, locus YOR316C, strain cot1, active compounds read low 0.996 | S. cerevisiae deletion strains, locus YPL051W, strain arl3, active compounds read low 1.04 | S. cerevisiae deletion strains, locus YPL078C, strain atp4, active compounds read low 1.03 | S. cerevisiae deletion strains, locus YPL106C, strain sse1, active compounds read low 1.03 | S. cerevisiae deletion strains, locus YPL240C, strain hsp82, active compounds read low 1.05 | S. cerevisiae deletion strains, locus YPL241C, strain CIN2, active compounds read low 1 | S. cerevisiae deletion strains, locus YPL256C, strain CLN2, active compounds read low 1.05 | S. cerevisiae deletion strains, locus YPR119W, strain clb2, active compounds read low 0.991 | S. cerevisiae deletion strains, locus YPR141C, strain kar3, active compounds read low 0.99 | S. cerevisiae deletion strains, locus YPR163C, strain tif3, active compounds read low 0.981 | S. cerevisiae deletion strains, locus YPR167C, strain met16, active compounds read low 0.989 | S. cerevisiae deletion strains, strain wtn01, active compounds read low 0.988 | S. cerevisiae strains, strain wild type, active compounds read low 1.01
